Assay results as given in PubChem BioAssay (NCI).
This is part of a sample that, as a whole, favours compounds with a hit. Of some 79,000 tested, about 15% had one in any assay. Calls of active or inactive are those of the source. No stated cut-off is given here; in the data, active means growth inhibition above about 70%; inactive means the rest.

Key:
[1] = NCI Yeast Anticancer Drug Screen. Data for the rad52 strain (AID 147);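 further: 0% = growth of vehicle-treated control cultures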; settings: S. cerevisiae rad52 mutant growth inhibition, hits give high values
Summary of the method: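 Yeast strain carrying a DNA damage repair alteration was exposed to test compounds. Growth inhibition was measured relative to vehicle-treated controls.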

[2] = NCI Yeast Anticancer Drug Screen. Data for the wt1 strain (AID 149);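 further: 0% = growth of vehicle-treated wt1 cultures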; settings: S. cerevisiae wt1 strain (SPY 50644) growth inhibition, hits give high values
Summary of the method: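 Measured: growth of wt1 yeast under compound versus vehicle treatment, reported as inhibition.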

[3] = NCI Yeast Anticancer Drug Screen. Data for the rad50EPP+ strain (AID 151);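 further: 0% = growth of vehicle-treated control cultures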; settings: S. cerevisiae rad50 mutant strain, hits give high values
Summary of the method: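 Yeast strain carrying rad50 alteration (rad50EPP+) exposed to compounds; growth inhibition measured relative to vehicle-treated controls.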

[4] = NCI Yeast Anticancer Drug Screen. Data for the mgt1 strain (AID 153); settings: S. cerevisiae mgt1 mutant growth inhibition, hits give high values
Summary of the method: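 Yeast mgt1 strain (DNA repair/cell-cycle alteration panel) exposed to compounds; growth inhibition measured relative to vehicle-treated controls.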

[5] = NCI Yeast Anticancer Drug Screen. Data for the rad50 strain (AID 155);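 further: 0% = growth of vehicle-only cultures of the same strain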; settings: S. cerevisiae rad50 strain growth inhibition, hits give high values
Summary of the method: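 Growth of the mutant yeast was measured after compound exposure and referenced to vehicle-treated cultures.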

[6] = NCI Yeast Anticancer Drug Screen. Data for the mec2-1 strain (AID 157); settings: S. cerevisiae mec2-1 strain, hits give high values
Summary of the method: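 mec2-1 yeast strain, carrying an alteration in DNA damage repair or cell cycle control, was exposed to compounds; growth inhibition was measured relative to vehicle-treated controls.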

[7] = NCI Yeast Anticancer Drug Screen. Data for the rad14 strain (AID 159);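 further: 0% = growth of vehicle-treated control cultures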; settings: S. cerevisiae rad14 strain growth inhibition, hits give high values
Summary of the method: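 Here, inhibition of yeast growth was measured after compound exposure, using a strain with a genetic defect in DNA damage repair and vehicle-treated cultures as the reference.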

[8] = NCI Yeast Anticancer Drug Screen. Data for the sgs1 mgt1 strain (AID 161);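 further: 0% = growth of cultures given vehicle only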; settings: S. cerevisiae sgs1 mgt1 strain, hits give high values
Summary of the method: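 This yeast growth screen uses a strain with defined DNA-repair lesions; compound-treated growth is compared with vehicle-treated growth.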

[9] = NCI Yeast Anticancer Drug Screen. Data for the CLN2oe strain (AID 163);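 further: 0% = growth of vehicle-only control cultures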; settings: S. cerevisiae CLN2oe strain, hits give high values
Summary of the method: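 Yeast cells carrying a defined cell-cycle control alteration were exposed to test compounds. Growth inhibition was scored against vehicle-treated control cultures.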

[10] = NCI Yeast Anticancer Drug Screen. Data for the cln2 rad14 strain (AID 165);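 further: 0% = growth equal to vehicle treated cultures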; settings: S. cerevisiae cln2 rad14 strain, hits give high values
Summary of the method: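 Yeast carrying cln2 and rad14 alterations (cell cycle control and DNA damage repair) were exposed to compounds. Growth inhibition was measured against vehicle-treated controls.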

[11] = NCI Yeast Anticancer Drug Screen. Data for the bub3 strain (AID 167); settings: S. cerevisiae bub3 mutant strain, hits give high values
Summary of the method: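 Whole-cell yeast assay. The mutant strain was incubated with compounds, and growth inhibition was determined by comparison with vehicle-treated cells.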

[12] = NCI Yeast Anticancer Drug Screen. Data for the wt2 strain (AID 169);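 further: 0% = growth of vehicle-treated yeast cultures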; settings: S. cerevisiae wt2 strain growth inhibition, hits give high values
Summary of the method: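 Yeast cells were exposed to test compounds, and growth inhibition was measured relative to vehicle-treated controls.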

[13] = NCI Yeast Anticancer Drug Screen. Data for the mlh1 strain (AID 171);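 further: 0% = growth of vehicle-treated control cultures of the same strain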; settings: S. cerevisiae mlh1 strain growth inhibition, hits give high values
Summary of the method: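 Yeast carrying a defined genetic alteration in DNA damage repair or cell cycle control were exposed to test compounds. Growth inhibition was measured relative to vehicle-treated controls.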

[14] = NCI Yeast Anticancer Drug Screen. Data for the sgs1 strain (AID 173);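 further: 0% = growth of vehicle-only control cultures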; settings: S. cerevisiae sgs1 mutant, hits give high values
Summary of the method: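 Yeast mutant strains carrying defined defects in DNA damage repair or cell cycle control were exposed to test compounds. Growth inhibition was scored against vehicle-treated controls.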

[15] = NCI Yeast Anticancer Drug Screen. Data for the mlh1 rad18 strain (AID 175); settings: S. cerevisiae mlh1 rad18 strain growth inhibition, hits give high values
Summary of the method: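 Growth inhibition of the yeast strain was measured after compound exposure and expressed relative to vehicle-treated controls. The strain carries defined defects in DNA damage repair.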

[16] = NCI Yeast Anticancer Drug Screen. Data for the rad18 strain (AID 177); settings: S. cerevisiae rad18 mutant growth inhibition, hits give high values
Summary of the method: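 Yeast carrying a defined DNA damage repair alteration were exposed to compounds. Growth inhibition was expressed relative to vehicle-treated controls.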

[17] = at 5.0 µM (retest, dose inferred, filed as 0.5)
[18] = at 50.0 µM (retest, dose inferred, filed as 5.0)

Measured: growth inhibition

COc1cc(N)ccc1Nc1c2ccccc2nc2ccccc12
inactive: [1]; at 1.2 µM -4% | [1]; at 3.7 µM 33% | [2]; at 1.2 µM -17% | [2]; at 3.7 µM -16% | [2]; at 11.0 µM -19% | [2]; at 33.0 µM -17% | [2]; at 100.0 µM 69% | [3]; at 1.2 µM -9% | [3]; at 3.7 µM -11% | [3]; at 11.0 µM 10% | [3]; at 33.0 µM 59% | [4]; at 1.2 µM 2% | [4]; at 3.7 µM 25% | [4]; at 11.0 µM 32% | [4]; at 33.0 µM 51% | [5]; at 1.2 µM 6% | [5]; at 3.7 µM 32% | [5]; at 50.0 µM 36.3% | [6]; at 1.2 µM -45% | [6]; at 3.7 µM -30% | [6]; [17] 20% | [6]; at 11.0 µM -27% | [6]; at 33.0 µM 2% | [6]; at 50.0 µM 42.4% | [7]; at 1.2 µM -43% | [7]; at 3.7 µM -25% | [7]; at 11.0 µM -5% | [7]; at 33.0 µM 13% | [7]; at 100.0 µM 66% | [8]; [17] 58% | [9]; at 1.2 µM 29% | [9]; at 3.7 µM 11% | [9]; at 11.0 µM 6% | [9]; at 33.0 µM 29% | [10]; [17] 40% | [11]; at 1.2 µM 8% | [11]; at 3.7 µM 15% | [11]; [17] 42% | [11]; at 11.0 µM 14% | [11]; at 33.0 µM 28% | [11]; at 50.0 µM 63% | [12]; at 1.2 µM 6% | [12]; at 3.7 µM 9% | [12]; at 11.0 µM 9% | [12]; at 33.0 µM 31% | [13]; at 1.2 µM -24% | [13]; at 3.7 µM -15% | [13]; at 11.0 µM -16% | [13]; at 33.0 µM 11% | [14]; at 1.2 µM -16% | [14]; at 3.7 µM 1% | [14]; at 11.0 µM -4% | [14]; at 33.0 µM 36% | [15]; at 50.0 µM 65.7% | [16]; at 1.2 µM -2% | [16]; at 3.7 µM -11% | [16]; at 11.0 µM -4% | [16]; at 33.0 µM 7%
active: [1]; at 11.0 µM 70% | [1]; at 33.0 µM 82% | [1]; at 100.0 µM 86% | [3]; at 100.0 µM 88% | [4]; at 100.0 µM 89% | [5]; [17] 90% | [5]; at 11.0 µM 74% | [5]; at 33.0 µM 89% | [5]; [18] 95% | [5]; at 100.0 µM 91% | [6]; [18] 92% | [6]; at 100.0 µM 84% | [8]; [18] 97% | [8]; at 50.0 µM 84.9% | [9]; at 100.0 µM 81% | [10]; [18] 83% | [10]; at 50.0 µM 80.8% | [11]; [18] 86% | [11]; at 100.0 µM 85% | [12]; at 100.0 µM 86% | [13]; at 100.0 µM 80% | [14]; at 100.0 µM 92% | [15]; [17] 81% | [15]; [18] 94% | [16]; at 100.0 µM 82%

CC(=O)[C@]1(O)Cc2c(O)c3c(c(O)c2[C@@H](OC2CC(N)C(O)C(C)O2)C1)C(=O)c1c(OCc2ccccc2)cccc1C3=O (stereo not given in full)
inactive: [1]; at 1.2 µM 21% | [1]; at 3.7 µM 40% | [1]; at 11.0 µM 59% | [2]; at 1.2 µM -9% | [2]; at 3.7 µM -4% | [2]; at 11.0 µM 5% | [2]; at 33.0 µM -4% | [2]; at 100.0 µM 7% | [3]; at 1.2 µM 18% | [3]; at 3.7 µM 21% | [3]; at 11.0 µM 28% | [3]; at 33.0 µM 46% | [3]; at 100.0 µM 65% | [4]; at 1.2 µM -2% | [4]; at 3.7 µM 8% | [4]; at 11.0 µM 5% | [4]; at 33.0 µM 14% | [4]; at 100.0 µM 43% | [5]; at 1.2 µM 14% | [5]; at 3.7 µM 24% | [5]; [17] 9% | [5]; at 11.0 µM 44% | [6]; at 1.2 µM 4% | [6]; at 3.7 µM -10% | [6]; [17] -9% | [6]; at 11.0 µM -1% | [6]; at 33.0 µM 2% | [6]; [18] 24% | [6]; at 50.0 µM 12.4% | [6]; at 100.0 µM 28% | [7]; at 1.2 µM 7% | [7]; at 3.7 µM 18% | [7]; at 11.0 µM 18% | [7]; at 33.0 µM 27% | [7]; at 100.0 µM 51% | [8]; [17] 11% | [8]; [18] 46% | [8]; at 50.0 µM 9.95% | [9]; at 1.2 µM 5% | [9]; at 3.7 µM 16% | [9]; at 11.0 µM 27% | [9]; at 33.0 µM 30% | [9]; at 100.0 µM 31% | [10]; [17] 4% | [10]; [18] 35% | [10]; at 50.0 µM -1.65% | [11]; at 1.2 µM -2% | [11]; at 3.7 µM 1% | [11]; [17] 10% | [11]; at 11.0 µM 5% | [11]; at 33.0 µM 18% | [11]; [18] 36% | [11]; at 50.0 µM 17.4% | [11]; at 100.0 µM 33% | [12]; at 1.2 µM -69% | [12]; at 3.7 µM -65% | [12]; at 11.0 µM -53% | [12]; at 33.0 µM -16% | [13]; at 1.2 µM -2% | [13]; at 3.7 µM -1% | [13]; at 11.0 µM 6% | [13]; at 33.0 µM 23% | [13]; at 100.0 µM 61% | [15]; [17] -4% | [15]; [18] 46% | [16]; at 1.2 µM 2% | [16]; at 3.7 µM 7% | [16]; at 11.0 µM 9% | [16]; at 33.0 µM 20% | [16]; at 100.0 µM 55%
active: [1]; at 33.0 µM 79% | [1]; at 100.0 µM 94% | [5]; at 33.0 µM 71% | [5]; [18] 83% | [5]; at 50.0 µM 72.8% | [5]; at 100.0 µM 92% | [12]; at 100.0 µM 92%
